Measured values taken from publication PMC4336329 (PLoS ONE, 2015).
Among all 310,000 compounds or so, about 14,000 (4.5%) showed an effect of 50% or more. Effects have a minus sign here. For the sample, strong results were picked, then their nearest neighbours and some compounds at random.

Target: human ether-à-go-go-related gene (hERG) potassium channel (human, UniProt Q12809)
Assay: primary screen, population patch clamp on CHO cells stably expressing hERG; higher = less effect of the substance
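Further: peak tail current of the secondary pulse compared with the same well before compound.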

Sequence of human ether-à-go-go-related gene (hERG) potassium channel (Q12809 whole entry, looked up): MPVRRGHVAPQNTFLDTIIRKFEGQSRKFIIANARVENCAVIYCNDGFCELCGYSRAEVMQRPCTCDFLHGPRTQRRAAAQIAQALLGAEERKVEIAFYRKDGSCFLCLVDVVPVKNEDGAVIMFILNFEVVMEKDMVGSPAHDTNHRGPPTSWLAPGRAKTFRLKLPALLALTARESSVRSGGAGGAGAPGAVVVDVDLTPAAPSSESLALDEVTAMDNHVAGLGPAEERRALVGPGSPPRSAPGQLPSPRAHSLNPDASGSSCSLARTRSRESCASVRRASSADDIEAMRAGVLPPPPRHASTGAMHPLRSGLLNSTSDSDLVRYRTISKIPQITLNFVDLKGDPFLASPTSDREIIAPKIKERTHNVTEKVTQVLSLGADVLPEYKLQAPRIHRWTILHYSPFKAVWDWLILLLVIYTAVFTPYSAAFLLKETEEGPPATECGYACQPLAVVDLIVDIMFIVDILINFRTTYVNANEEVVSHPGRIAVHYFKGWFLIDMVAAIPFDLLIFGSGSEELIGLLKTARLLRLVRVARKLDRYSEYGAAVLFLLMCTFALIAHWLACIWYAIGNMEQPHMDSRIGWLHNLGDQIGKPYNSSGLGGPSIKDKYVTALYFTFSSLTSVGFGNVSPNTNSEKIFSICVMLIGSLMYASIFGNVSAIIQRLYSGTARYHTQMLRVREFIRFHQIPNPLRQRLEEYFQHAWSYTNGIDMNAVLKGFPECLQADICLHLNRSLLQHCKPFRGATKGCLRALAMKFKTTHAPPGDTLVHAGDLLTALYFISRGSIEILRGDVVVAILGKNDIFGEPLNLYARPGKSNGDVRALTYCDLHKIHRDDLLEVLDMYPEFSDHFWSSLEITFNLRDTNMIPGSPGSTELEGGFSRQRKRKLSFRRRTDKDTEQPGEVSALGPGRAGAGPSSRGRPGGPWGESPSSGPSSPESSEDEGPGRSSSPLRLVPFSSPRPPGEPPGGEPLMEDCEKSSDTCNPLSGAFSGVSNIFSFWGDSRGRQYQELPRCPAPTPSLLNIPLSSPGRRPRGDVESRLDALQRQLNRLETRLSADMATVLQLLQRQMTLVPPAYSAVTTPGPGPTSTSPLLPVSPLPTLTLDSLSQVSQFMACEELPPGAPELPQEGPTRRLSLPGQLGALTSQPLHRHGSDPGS

Structure (SMILES)	hERG current change (%, negative = inhibition) at 10uM [%]
COc1cc(C(C)=O)ccc1OCC(O)CNCC1(N2CCCCC2)CCCCC1.O=C(O)C(=O)O (stereo not drawn)	-42.1
Cc1ccccc1NC(NC(=O)OCCn1c([N+](=O)[O-])cnc1C)C(Cl)(Cl)Cl (stereo not drawn)	2.42
Cn1cc(C(=O)OCC(=O)Nc2ccccc2)c2ccccc21	-8.39
Cc1ncc(CN2CCCC(C(=O)Nc3ccc(-c4cccc(F)c4)cc3)C2)cn1 (stereo not drawn)	-73.2
CCOc1ccc(N2C(=O)CC(N)C2=O)cc1 (stereo not drawn)	1.65
CCCCCC1CC(CC(=O)Nc2nncs2)C(=O)O1 (stereo not drawn)	-8.91
COCCN(CC(=O)Nc1cccc(C)c1C)C(=O)c1ccc2ccccc2n1	-0.121
COc1ccc(S(=O)(=O)Nc2ccc3c(c2)n(C)c(=O)n3C)cc1C	2.39
Oc1ccccc1C(=S)N1CCN(C(=S)c2ccccc2O)CC1	18.4
CCCn1c(N)c(C(=O)COC(=O)c2c(C)noc2C)c(=O)n(C)c1=O	-21
O=C(N/N=C/c1ccoc1)c1cccc([N+](=O)[O-])c1	9.75
COc1ccc(Cn2nnnc2C(c2ccc(F)cc2)N2CCN(C3CCCC3)CC2)cc1 (stereo not drawn)	-52.6
CC1CCN(CCCn2c(=S)[nH]c3ccccc3c2=O)CC1	-56.9
CCOc1ccccc1Nc1ccnc2cc(Cl)ccc12	-57.2
Nc1nc(CN2CCN(c3ccccc3F)CC2)nc(Nc2ccc3c(c2)OCCO3)n1	-74.4
Cl.O=C(CN1C2=NCCN2c2ccccc21)N1CCOCC1	9.79
CCOc1ccccc1CN1CCN(Cc2c[nH]c3ccccc23)CC1CCO (stereo not drawn)	-6.71
COc1ccc(C(=O)NNC(=O)COc2ccc(Cl)cc2C)cc1S(=O)(=O)N1CCOCC1	-77.1
O=C(Nc1cc(=O)[nH]c2ncnn12)c1ccccc1Cl	1.15
Cc1ccc(SCC(=O)OCC(=O)N(C)C2CCS(=O)(=O)C2)cc1C (stereo not drawn)	-11.5
CCCCCN(C(=O)CCC(=O)OCC(=O)NCc1cccc(OC)c1)c1c(N)n(CCCC)c(=O)[nH]c1=O	-0.375
CCN(CC)S(=O)(=O)c1ccc(N(C)Cc2cccnc2)nc1	-15.2
CC1CC(C)CN(CC(O)COCCOc2ccc(Br)cc2)C1.Cl (stereo not drawn)	-71.6
O=[N+]([O-])c1ccc(/C=N\N2CCN(c3ccc(Cl)cc3)CC2)cc1	16.8
O=C1NN(c2cccc(Br)c2)C(=O)/C1=C/c1ccc(-c2cc([N+](=O)[O-])ccc2O)o1	-9.65
CC1=C(C(=O)OCC2CCCO2)C(c2ccccc2)C2=C(CCCC2=O)N1 (stereo not drawn)	11.2
O=C(Nc1ccc(S(=O)(=O)C(F)F)cc1)c1ccc2c(=O)n3c(nc2c1)CCC3	24.1

Structure (SMILES)	hERG current change (%, negative = inhibition) at 10uM [%]
O=C(CN1C(=O)C2C3C=CC(C4CC34)C2C1=O)Nc1cccc2ncccc12 (stereo not drawn)	0.881
CC1CCN(c2nc3ccccc3n2CC(=O)c2ccccc2)CC1	56
COc1ccccc1CNCc1ccc(C)cc1.O=C(O)C(=O)O	-6.14
CCSc1nnc(NC(=O)C2Cc3ccccc3CN2C(=O)c2ccco2)s1 (stereo not drawn)	-10.3
CCOC(=O)c1[nH]c2cc(OC)c(OC)cc2c1NC(=O)c1ccc2c(c1)OCO2	-4.45
COc1ccc(CCC(=O)NCc2cn3ccc(C)cc3n2)cc1	-52
CCN(CCCNC(=O)C1CCC(=O)N1C1CCCC1)c1cccc(C)c1 (stereo not drawn)	-2.31
O=C(NCCCN1CCc2ccccc2C1)C1CCN(S(=O)(=O)N2CCCC2)CC1	-2.78
CCOc1ccc(NC(=O)CCN2C(=O)CSc3ccccc32)cc1	-25.3
C/C(=N/N1CCN(Cc2cccc3ccccc23)CC1)c1cccnc1	-50.1
CCCCn1c(SCC(=O)Nc2ccc(NC(C)=O)cc2)nc2ccccc2c1=O	-2.55
O=C(/C=C/c1ccc(Cl)cc1Cl)N1CCN(c2ccccc2[N+](=O)[O-])CC1	-72.7
O=C1CC2(CCCC2)Oc2ccc(Cl)cc21	8.19
O=C(CN(Cc1ccc(Cl)cc1)C(=O)c1csnn1)NCc1ccccc1	-56.7
Cc1cccc(N(CC(=O)NCCC2=CCCCC2)S(C)(=O)=O)c1C	-22.8
CC(C)(CO)NCc1cccc(OCc2ccc(Cl)cc2)c1	-30.8
Cl.Clc1ccc(Cn2c(CN3CCCC3)nc3ccccc32)cc1	-74.4
COc1ccc2nc(Nc3nc(CSc4nnnn4-c4ccccc4)cc(=O)[nH]3)nc(C)c2c1	-42.1
CCC1CCCCN1C(=O)C(=O)c1cn(CC(=O)N(CC)CC)c2ccccc12 (stereo not drawn)	21
O=C(Oc1ccc(Cl)cc1)c1ccc(COC(=O)c2cnccn2)cc1	14.9
CS(=O)(=O)N1CCc2cc(NC(=O)c3ccc(Cl)cc3Cl)ccc21	1.5
Cc1[nH]c(=O)[nH]c(=O)c1S(=O)(=O)N1CCOCC1	3.26
COc1ccc(CNC(=O)OCCN2CCN(S(=O)(=O)c3ccc(C)cc3)CCC2=O)cc1	-35.9
COc1ccc(C2CC3(CC(C)(C)NC(SC)=N3)Oc3cc(O)cc(C)c32)cc1.I (stereo not drawn)	-74.3
CCCc1nc(SCC(=O)NNC(=O)C2CCCCC2)c2ccccc2n1	-2.77
O=S(=O)(c1ccccc1)N(CC(O)COc1ccccc1)c1ccccc1 (stereo not drawn)	-26.6
CN1/C(=C\C(=S)NC(=O)c2cccc(Br)c2)C(C)(C)c2ccccc21	-7.85
